# Assay outcomes: PubChem, The Scripps Research Institute Molecular Screening Center
# CHO-K1 Ca PAM: nonselective activator or artifact in parental CHO-K1 calcium assay; ATP EC20, Fluo-8 calcium fluorescence; 0% at ATP EC20, 100% at ATP max; 360,000 compounds, 0.02% hits; activation, % at 3 µM;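 active means activation above the run cutoff, the mean activation of all test compounds plus 3 SD, cut at about 40% in these data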;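 further: peak over basal fluorescence ratio in a 140 s read after ATP addition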
# CHRM1 agonist: activates human CHRM1 receptor | 360,000 compounds, 0.33% hits | AID 588814 | P11229 | activation, % at 3 µM | CHO-K1 hM1, Fluo-8 calcium fluorescence, agonist mode; 0% DMSO, 100% acetylcholine EC100;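 active means activation above the run's mean compound activation plus 3 SD, cut at about 16% in these data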;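 further: peak over basal fluorescence ratio within a 140 s kinetic read after compound addition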
# Target sequence (P11229 whole entry, looked up): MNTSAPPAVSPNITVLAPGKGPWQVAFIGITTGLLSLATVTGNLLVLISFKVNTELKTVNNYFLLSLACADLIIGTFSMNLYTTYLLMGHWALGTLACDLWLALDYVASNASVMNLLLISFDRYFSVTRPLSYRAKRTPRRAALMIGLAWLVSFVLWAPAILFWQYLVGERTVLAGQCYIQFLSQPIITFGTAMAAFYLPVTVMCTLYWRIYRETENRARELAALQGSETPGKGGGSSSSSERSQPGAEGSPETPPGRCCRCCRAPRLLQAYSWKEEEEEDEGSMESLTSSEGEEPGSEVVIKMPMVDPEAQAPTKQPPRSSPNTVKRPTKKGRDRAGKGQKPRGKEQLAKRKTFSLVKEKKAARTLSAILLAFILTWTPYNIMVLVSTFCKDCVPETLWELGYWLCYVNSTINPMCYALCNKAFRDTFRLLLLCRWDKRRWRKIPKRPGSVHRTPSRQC
# CHO-K1 Ca ag: nonselective activator or artifact in parental CHO-K1 cells; activation, % at 3 µM; 360,000 compounds, 0.48% hits; AID 602248; Fluo-8 calcium fluorescence; scaled to maximal ATP response, vehicle zero; in the data active means activation above about 15%;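 further: untransfected CHO-K1 host cells lacking M1 receptor as counterscreen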
# CHO-K1 Ca antag: M1 antagonist counterscreen hit in parental CHO-K1 cells; AID 602250; inhibition, % at 3 µM; ATP-induced calcium, Fluo-8 fluorescence; 360,000 compounds, 0.6% hits;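 active means inhibition above a per-plate cutoff, the plate's mean sample inhibition plus 3 SD, cut at about 24% in these data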;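 further: 0% = DMSO plus EC80 ATP and 100% = DMSO alone without ATP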
# M1 PAM: potentiates human M1 receptor response to acetylcholine | CHO-K1 hM1, Fluo-8 calcium fluorescence, ACh EC20; 0% = ACh EC20, 100% = maximal ACh | activation, % at 3 µM | 360,000 compounds, 0.088% hits; in the data active means activation above about 19%, passing the limit was not always enough
# M1 antag: human CHRM1 antagonism; inhibition, % at 3 µM; CHO-K1 hM1, Fluo-8 calcium fluorescence, ACh EC80 antagonist; P11229; 360,000 compounds, 1.3% hits;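 active means percent inhibition above its own plate's cutoff, namely the mean of that plate's compound wells plus 3 SD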;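 further: peak over basal fluorescence ratio during 140 s after agonist addition; 0% = ACh EC80 plus DMSO and 100% = DMSO alone without agonist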
# * hit, by the source's call; x = no result shown. Only some compounds are listed: those with a hit (about 2.3% of all), similar ones and a draw of the others.
SMILES,CHO-K1 Ca PAM,CHRM1 agonist,CHO-K1 Ca ag,CHO-K1 Ca antag,M1 PAM,M1 antag
CN(C(=O)c1cc(COc2ccc(F)c(F)c2)on1)C1CCOC1 (centres undefined),-9,1,3,-7,4,5
Cc1nn(C)c(C)c1CNC(=O)c1nn2c(c1Cl)NC(c1cccs1)CC2C(F)(F)F (centres undefined),-7,-2,0,-2,-4,-8
C/C(=N\NC(=O)C(c1ccccc1)c1ccccc1)c1ccc(O)cc1,20,2,1,-13,31*,-39
CNCC/C=C1/c2ccccc2CSc2ccccc21,17,-2,5,-1,-21,95*
CCc1cccc(NS(=O)(=O)c2c(C)nc3sc(CC)nn3c2=O)c1,3,-9,2,1,-29,73*
CCCn1c(C(O)c2cc(OC)c(OC)c(OC)c2)nc2ccccc21 (centres undefined),-14,-1,0,1,10,-15
NCCCCCc1nnc(SCc2cccc(Cl)c2)o1,12,-6,0,-1,-25,30*
CCN(CC(=O)NCCc1ccc(S(N)(=O)=O)cc1)Cc1ccccc1,-8,-6,1,2,-1,16
CCN1/C(=C/C=C/c2oc3ccc(-c4ccccc4)cc3[n+]2CC)Oc2ccc(-c3ccccc3)cc21,-23,599*,857*,102*,-21,103*
O=C(NCc1cccnc1)c1ccc(S(=O)(=O)N2CCCCC2)cc1,19,-7,3,-20,7,-15
CN1CCN(CC#CCC(O)(c2ccccc2)c2ccccc2)CC1,22,-6,11,0,4,-2
O=C(CCN1C(=O)[C@@H]2Cc3ccccc3CN2C1=O)Nc1cccc(F)c1,8,-1,1,19,2,7
CC(C)(C)[C@H]1C=C(C(=O)Nc2ccccc2)O[C@@H](OCCCCO)C1,17,-10,0,-22,4,-6
Clc1ccc(-c2cnc3n2CCCCC3)cc1,18,-7,4,-17,-22,41*
COc1ccc(N=Cc2c(O)c3ccccc3n2C(C)=O)cc1,3,-4,0,-4,4,-5
Cc1cc(NC(=O)COC(=O)C2CC(=O)N(c3cccc(Cl)c3)C2)no1 (centres undefined),-3,1,1,-7,31*,-3
COc1ccc2c(c1)CCc1cc(C(=O)N3CCN(c4ccc(N5CCOCC5)nn4)CC3)sc1-2,-10,-5,1,31*,-17,7
CC1CCN(C(=O)CN2C(=O)c3ccccc3S2(=O)=O)CC1,-3,-1,0,2,-4,-19
COC(=O)c1ccc(CN2CCC(Oc3cccc(C(=O)N4CCCC4)c3)CC2)cc1,4,-1,2,-2,-21,94*
Cc1c(CCOC(=O)c2cc([N+](=O)[O-])cc([N+](=O)[O-])c2)sc[n+]1CC(=O)c1ccccc1,10,-6,0,-14,-16,32
CCCN1C(=O)N(c2cccc(C)c2)C(C)(O)CC1(C)C (centres undefined),13,-5,1,-6,11,-19
NC(=O)C1CCN(C(=O)c2cc3ccccc3cc2O)CC1,-30,-3,0,22,-2,3
CCc1nc2ccc(C(=O)N3CCCCC3)cn2c1N(C)CCCc1ccccc1,5,-8,1,-8,-25,69*
O=C(c1cc([N+](=O)[O-])ccc1N1CCOCC1)N1CCN(c2ccc([N+](=O)[O-])cc2)CC1,3,-6,1,-14,-11,32*
CSc1ccc(OC2(C)CCN(Cc3ccccc3)C2)cc1 (centres undefined),-12,-8,0,-1,-22,28*
SMILES,CHO-K1 Ca PAM,CHRM1 agonist,CHO-K1 Ca ag,CHO-K1 Ca antag,M1 PAM,M1 antag
COc1ccc(CN2CCNC(=O)C2CC(=O)NCC2CCOCC2)cc1C (centres undefined),2,-3,1,-7,10,-7
CC(=O)c1ccc(N2CCN(CC(O)COC(c3ccccc3)c3ccccc3C)CC2)cc1 (centres undefined),4,-10,6,-4,-33,101*
CCOC(=O)C1CCCN(C(=O)CSc2nc(C)cc(C)n2)C1 (centres undefined),10,38*,0,-4,-5,8
O=C(CNC1CCCCC1)Nc1cccc([N+](=O)[O-])c1,-25,-1,-1,5,9,-5
Cc1cccc2cc(-c3nc4c(C)cccn4c3NCc3ccco3)c(=O)[nH]c12,13,2,3,-3,-15,28*
Cc1ccc(S(=O)(=O)NCCNc2ccc([N+](=O)[O-])cc2)cc1,-8,-1,3,-2,0,3
CCC(C)NC(=O)CCn1ccc2cc(S(=O)(=O)N3CCCC3)ccc21 (centres undefined),16,-4,1,-14,3,-8
COc1cccc(N(C(=O)c2sc(C)nc2C)C(C(=O)NCC2CCCO2)c2ccccc2)c1 (centres undefined),-5,-1,5,27*,11,-17
CC(C)N(CC#CC(O)(c1ccccc1)c1ccccc1)C(C)C,7,-9,0,-8,-26,100*
O=C1Nc2ccccc2/C1=C/c1ccccc1Cl,-13,-4,1,-17,2,-11
CC(=O)c1ccc(OCCCC(=O)NCC(c2ccco2)N(C)C)cc1 (centres undefined),-8,-5,0,25*,0,0
CCN(CC)CCSc1nnc2c3cc(F)ccc3n(Cc3ccccc3)c2n1,0,-11,0,-5,-21,14
COc1cc(C(=O)O/N=C2\CCCc3c2ccc(OC)c3[N+](=O)[O-])cc(OC)c1OC,-5,-4,1,8,-17,25*
CCN(CC)c1ccc(C(=O)NNC(=O)CN2C(=O)NC(C)(c3ccccc3)C2=O)cc1 (centres undefined),2,-1,2,-12,4,-4
CCOC(=O)CCNC(=O)N1CCC(CCC(=O)NCc2ccc(F)cc2)CC1,6,-4,0,-1,0,-4
COc1ccc(CNC(=O)CCCn2nc(C)c3c(C)n(-c4ccc(C)cc4)nc3c2=O)cc1,4,-6,-1,-21,0,-8
COc1cc(C)c(CN2CCC(Oc3ccc(C(=O)N4CCCC4)cc3)CC2)cc1C,7,-5,1,-11,1,-6
Cc1cccc(C)c1C(=NCCCN(C)C)c1ccccc1,22,-8,1,-8,-27,79*
COc1ccc(S(=O)(=O)CCC(=O)N2CCN(c3ccc([N+](=O)[O-])cc3)CC2)cc1,-3,0,10,-11,-19,48*
CCOC(=O)c1ccc(CNCc2ccc(Br)cc2)cc1,-11,3,0,9,-17,65*
CCOC(=O)c1ccc(NC(=S)NCCc2ccccc2F)cc1,-14,0,15*,25*,-20,61*
COc1cc(C2c3cc4c(cc3CC3COC(=O)N32)OCO4)cc(OC)c1OC (centres undefined),-3,-1,1,-5,3,-9
